Assay in all cases: log2 ratio of Biotin-Ahx-Ub-VS probe labelling (fragment/DMSO); higher = less target engagement (more negative = stronger competition), active = hit call of the paper (q ≤ 0.05, log2 ratio ≤ -1)
Holding throughout (settings): compound concentration: 200 uM; treatment time: 3 h

One experiment concerns the target T1, OTUD6B (UniProt Q8N6M0).
T1 sequence (whole entry): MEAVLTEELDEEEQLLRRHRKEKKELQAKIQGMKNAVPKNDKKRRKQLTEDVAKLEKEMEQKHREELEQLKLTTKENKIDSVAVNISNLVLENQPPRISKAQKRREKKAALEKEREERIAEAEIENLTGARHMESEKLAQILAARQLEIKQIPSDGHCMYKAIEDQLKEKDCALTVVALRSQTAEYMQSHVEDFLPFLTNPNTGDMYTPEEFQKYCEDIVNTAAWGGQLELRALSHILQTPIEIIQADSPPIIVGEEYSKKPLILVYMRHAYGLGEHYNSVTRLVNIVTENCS
Summed up:
(§1)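 HEK293T lysate in Tris/CHAPS/IGEPAL buffer with protease inhibitors (495 µg per sample) was given fragment at 200 µM or vehicle for 3 h, in triplicate. It then received Biotin-Ahx-Ub-VS at 0.5 µM final for 1 h. Labelled DUBs were NeutrAvidin-enriched, digested with LysC and trypsin, and run by diaPASEF LC-MS/MS. Values are average log2 fragment/vehicle ratios by unpaired t-test on global-median-normalised Spectronaut quantities of proteins with ≥2 unique peptides.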

Another experiment deals with T2, OTUD7B (UniProt Q6GQQ9).
T2 sequence (whole entry): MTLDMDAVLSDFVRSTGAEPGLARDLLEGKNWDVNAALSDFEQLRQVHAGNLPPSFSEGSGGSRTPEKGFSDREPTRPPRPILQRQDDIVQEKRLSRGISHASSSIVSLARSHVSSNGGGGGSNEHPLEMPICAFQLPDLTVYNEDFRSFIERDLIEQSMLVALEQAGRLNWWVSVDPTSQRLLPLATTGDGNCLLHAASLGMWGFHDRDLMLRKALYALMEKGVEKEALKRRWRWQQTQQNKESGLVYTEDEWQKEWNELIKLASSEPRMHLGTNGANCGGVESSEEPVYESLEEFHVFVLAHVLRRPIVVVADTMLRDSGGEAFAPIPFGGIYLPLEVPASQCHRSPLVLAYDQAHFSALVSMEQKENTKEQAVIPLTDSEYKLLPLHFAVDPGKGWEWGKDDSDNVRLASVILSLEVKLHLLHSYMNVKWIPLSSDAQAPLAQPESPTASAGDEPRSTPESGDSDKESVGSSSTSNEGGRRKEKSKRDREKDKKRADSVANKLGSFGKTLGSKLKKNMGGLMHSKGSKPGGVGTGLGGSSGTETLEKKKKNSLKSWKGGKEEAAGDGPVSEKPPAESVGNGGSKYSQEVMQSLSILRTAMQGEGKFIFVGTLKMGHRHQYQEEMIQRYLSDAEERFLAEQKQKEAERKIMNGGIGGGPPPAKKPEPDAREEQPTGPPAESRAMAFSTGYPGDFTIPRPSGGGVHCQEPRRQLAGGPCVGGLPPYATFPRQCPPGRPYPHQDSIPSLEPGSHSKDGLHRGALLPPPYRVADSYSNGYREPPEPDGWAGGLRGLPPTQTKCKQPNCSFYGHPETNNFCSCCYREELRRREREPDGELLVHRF
In a few lines: as §1

The next experiment has as its target PRPF8 (UniProt Q6P2Q9). In a few lines:
as §1

The target of another experiment is T3, PSMD7 (UniProt P51665).
T3 sequence (whole entry): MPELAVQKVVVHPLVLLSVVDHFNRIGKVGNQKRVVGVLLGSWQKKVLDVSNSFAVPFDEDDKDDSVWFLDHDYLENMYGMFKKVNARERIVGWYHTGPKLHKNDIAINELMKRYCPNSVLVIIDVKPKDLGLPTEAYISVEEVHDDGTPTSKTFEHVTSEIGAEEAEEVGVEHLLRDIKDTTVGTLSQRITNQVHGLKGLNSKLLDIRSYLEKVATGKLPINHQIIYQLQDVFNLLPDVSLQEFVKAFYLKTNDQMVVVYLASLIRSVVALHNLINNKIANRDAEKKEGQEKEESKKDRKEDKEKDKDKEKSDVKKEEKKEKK
Summed up:
as §1

The next experiment deals with UCHL1 (UniProt P09936). In a few lines: as §1
Chain of UCHL1 (P09936 whole entry, looked up): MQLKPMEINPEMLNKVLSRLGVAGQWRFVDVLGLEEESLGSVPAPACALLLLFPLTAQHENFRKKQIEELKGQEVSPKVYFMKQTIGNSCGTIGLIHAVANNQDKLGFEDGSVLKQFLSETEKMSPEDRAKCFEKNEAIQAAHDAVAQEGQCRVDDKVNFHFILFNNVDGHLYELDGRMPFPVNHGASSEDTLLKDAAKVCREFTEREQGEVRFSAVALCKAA
For a further experiment, the target named is T4, UCHL3 (UniProt P15374).
T4 sequence (whole entry): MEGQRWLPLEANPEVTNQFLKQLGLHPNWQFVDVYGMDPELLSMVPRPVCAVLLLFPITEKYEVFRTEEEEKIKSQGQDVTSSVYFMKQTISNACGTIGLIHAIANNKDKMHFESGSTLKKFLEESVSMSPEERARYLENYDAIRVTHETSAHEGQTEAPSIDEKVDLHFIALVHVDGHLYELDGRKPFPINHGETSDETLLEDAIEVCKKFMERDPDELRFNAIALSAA
Summed up: as §1

The target of the next experiment is T5, UCHL5 (UniProt Q9Y5K5).
T5 sequence (whole entry): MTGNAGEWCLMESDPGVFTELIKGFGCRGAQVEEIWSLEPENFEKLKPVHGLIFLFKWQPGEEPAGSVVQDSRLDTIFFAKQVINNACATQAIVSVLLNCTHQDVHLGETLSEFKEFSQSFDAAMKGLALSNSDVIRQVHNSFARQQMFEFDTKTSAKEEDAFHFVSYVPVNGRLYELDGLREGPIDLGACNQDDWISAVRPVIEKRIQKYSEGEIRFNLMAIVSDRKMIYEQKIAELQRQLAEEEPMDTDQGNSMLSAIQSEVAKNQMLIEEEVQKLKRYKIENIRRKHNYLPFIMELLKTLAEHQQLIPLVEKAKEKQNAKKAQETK
In a few lines:
as §1

For the next experiment, the target named is USP10 (UniProt Q14694). Summed up: as §1
Chain of USP10 (Q14694 whole entry): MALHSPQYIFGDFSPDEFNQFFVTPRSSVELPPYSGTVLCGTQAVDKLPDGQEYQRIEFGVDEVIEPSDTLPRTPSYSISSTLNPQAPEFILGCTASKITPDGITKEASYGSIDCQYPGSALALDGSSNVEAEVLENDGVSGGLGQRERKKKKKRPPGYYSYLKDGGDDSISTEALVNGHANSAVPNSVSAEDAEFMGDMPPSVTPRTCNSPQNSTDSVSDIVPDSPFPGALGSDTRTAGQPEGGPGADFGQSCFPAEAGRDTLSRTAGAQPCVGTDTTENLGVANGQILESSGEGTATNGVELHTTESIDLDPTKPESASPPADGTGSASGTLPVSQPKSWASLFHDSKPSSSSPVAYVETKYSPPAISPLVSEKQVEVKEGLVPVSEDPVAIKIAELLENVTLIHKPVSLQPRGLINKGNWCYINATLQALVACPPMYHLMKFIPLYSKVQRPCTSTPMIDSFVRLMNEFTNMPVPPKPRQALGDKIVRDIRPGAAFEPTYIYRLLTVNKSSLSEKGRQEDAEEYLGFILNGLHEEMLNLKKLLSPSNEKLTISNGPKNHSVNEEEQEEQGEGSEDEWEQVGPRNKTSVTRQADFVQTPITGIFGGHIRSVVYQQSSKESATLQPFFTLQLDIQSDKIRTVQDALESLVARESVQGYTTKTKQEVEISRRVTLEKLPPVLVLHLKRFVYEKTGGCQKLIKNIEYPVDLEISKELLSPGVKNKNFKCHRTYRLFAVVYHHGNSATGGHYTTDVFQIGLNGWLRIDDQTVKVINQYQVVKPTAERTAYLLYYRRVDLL
Another experiment has as its target T6, USP15 (UniProt Q9Y4E8).
T6 sequence (whole entry): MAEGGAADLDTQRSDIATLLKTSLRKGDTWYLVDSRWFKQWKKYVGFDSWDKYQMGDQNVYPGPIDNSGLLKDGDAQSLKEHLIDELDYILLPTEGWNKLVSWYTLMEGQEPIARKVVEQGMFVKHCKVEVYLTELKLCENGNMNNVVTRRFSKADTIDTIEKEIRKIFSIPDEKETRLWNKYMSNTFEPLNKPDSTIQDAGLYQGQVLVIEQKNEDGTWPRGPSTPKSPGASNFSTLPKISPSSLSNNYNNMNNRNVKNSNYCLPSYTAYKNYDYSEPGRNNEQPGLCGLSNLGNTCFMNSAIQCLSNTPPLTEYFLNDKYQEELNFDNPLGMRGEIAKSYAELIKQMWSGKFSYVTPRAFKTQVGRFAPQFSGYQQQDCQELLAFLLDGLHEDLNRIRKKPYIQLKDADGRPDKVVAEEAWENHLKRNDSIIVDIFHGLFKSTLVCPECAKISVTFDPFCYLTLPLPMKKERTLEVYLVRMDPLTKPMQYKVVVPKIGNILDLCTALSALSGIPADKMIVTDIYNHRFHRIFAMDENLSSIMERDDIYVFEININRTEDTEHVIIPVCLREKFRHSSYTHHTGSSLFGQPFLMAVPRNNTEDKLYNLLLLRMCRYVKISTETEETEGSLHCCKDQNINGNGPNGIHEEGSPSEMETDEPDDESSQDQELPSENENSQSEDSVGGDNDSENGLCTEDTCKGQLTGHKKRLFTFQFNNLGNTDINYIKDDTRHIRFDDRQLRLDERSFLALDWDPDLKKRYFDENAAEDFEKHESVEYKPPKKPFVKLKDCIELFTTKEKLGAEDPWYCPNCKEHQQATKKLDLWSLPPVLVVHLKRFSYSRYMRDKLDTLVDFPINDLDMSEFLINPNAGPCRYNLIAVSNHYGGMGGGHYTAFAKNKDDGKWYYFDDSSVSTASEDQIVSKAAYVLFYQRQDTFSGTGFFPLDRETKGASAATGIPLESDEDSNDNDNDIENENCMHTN
Summed up:
as §1

Another experiment concerns the target USP16 (UniProt Q9Y5T5). In a few lines: as §1

Values without a mark were called inactive.

Chain of USP16 (Q9Y5T5 whole entry, looked up): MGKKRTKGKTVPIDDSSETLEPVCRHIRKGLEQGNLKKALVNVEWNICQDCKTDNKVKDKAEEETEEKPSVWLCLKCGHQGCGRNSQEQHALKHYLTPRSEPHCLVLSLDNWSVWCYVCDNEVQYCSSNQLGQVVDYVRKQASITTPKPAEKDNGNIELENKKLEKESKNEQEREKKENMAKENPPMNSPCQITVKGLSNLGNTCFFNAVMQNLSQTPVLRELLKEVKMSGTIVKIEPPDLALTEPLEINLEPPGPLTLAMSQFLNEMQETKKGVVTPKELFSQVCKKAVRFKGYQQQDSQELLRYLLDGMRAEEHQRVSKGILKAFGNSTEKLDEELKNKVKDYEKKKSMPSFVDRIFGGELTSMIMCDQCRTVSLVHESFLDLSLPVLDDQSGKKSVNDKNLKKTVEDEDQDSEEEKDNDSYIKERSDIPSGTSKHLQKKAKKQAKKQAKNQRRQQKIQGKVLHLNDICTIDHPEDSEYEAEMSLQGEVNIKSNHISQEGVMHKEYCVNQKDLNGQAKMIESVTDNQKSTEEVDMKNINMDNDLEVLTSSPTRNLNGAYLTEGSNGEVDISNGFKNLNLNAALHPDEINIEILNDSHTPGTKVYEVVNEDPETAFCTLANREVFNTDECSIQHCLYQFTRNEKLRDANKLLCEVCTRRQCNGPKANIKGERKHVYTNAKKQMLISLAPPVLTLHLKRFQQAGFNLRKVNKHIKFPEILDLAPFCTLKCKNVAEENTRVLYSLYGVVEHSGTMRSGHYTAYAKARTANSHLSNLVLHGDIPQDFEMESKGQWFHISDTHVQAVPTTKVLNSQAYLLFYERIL

With `O=C(CCl)N1CCC(=C(F)CO)C1`, the “log2 ratio of Biotin-Ahx-Ub-VS probe labelling” value was 0.0579 in the experiment with OTUD6B; 0.0673 with OTUD7B; 0.202 with PRPF8; 0.0975 with PSMD7; -1.56 (active) with UCHL1; -0.0974 with UCHL3. The “log2 ratio of Biotin-Ahx-Ub-VS probe labelling” value with UCHL5 was 0.0121; with USP10, -0.107; in the experiment with USP15, -0.156; with USP16, -0.506.

Values taken from the supplement of paper PMC11732987, “Enantioselective OTUD7B fragment discovery through chemoproteomics screening and high-throughput optimisation” (Communications Chemistry, 2025).
